Our source for the inhibition values is PubChem BioAssay AID463218 (Sanford-Burnham Center for Chemical Genomics, 2010).

About 3,700 (84%) of roughly 4,400 compounds were called active.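 How the source made its calls: active means inhibition above about 39% in either of two replicate wells at 20 µM (limit read from the data); inactive means the rest.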 So high a share suggests a set chosen from earlier hits. These entries were drawn from the full list.

The nature of this test: tim23-1 mutant yeast growth inhibitors, confirmation, luminescence, single concentration (AID 463218).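 Further: temperature-sensitive tim23-1 mutant grown at 25 °C; 0% = DMSO wells with yeast and 100% = medium wells without yeast.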 The conditions noted are these: S. cerevisiae tim23-1 growth, BacTiter-Glo luminescence, 24 h; at 20 µM; active compounds read high.
Take `COc1cccc(N2C(=O)NC(=O)/C(=C\c3ccc([N+](=O)[O-])s3)C2=O)c1`: the inhibition was 78.3% (active). The same measure for `Cc1cc2ccccn2c1C(C[N+](=O)[O-])c1c(F)cccc1Cl` (stereo not drawn): 58.5% (active); for `Cc1ccc(-c2nc3ccccc3c(=O)n2-c2ccc(Br)cn2)cc1`: 53.6% (active).
